IL-1B inflam inh: inflammasome signaling inhibition, IL-1 beta readout. 4.7% of 360,000 active. THP-1 LPS/ATP IL-1B secretion, AlphaLISA, 16 h; stronger effect = lower value. AID 743279. activity change, % at 57.5 µM; in the data active = activity change below about -50%; inconclusive = mostly about -30% to -49%
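Secreted IL-1B measured by AlphaLISA bead assay after 16 h compound exposure of THP-1 cells; compounds (final up to 57.5 uM) added 1 h before LPS (250 ng/mL) and ATP (1.25 mM) stimulation; lower signal means less secretion.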
TDP1 cell noCPT: qHTS for Inhibitors of human tyrosyl-DNA phosphodiesterase 1 (TDP1): qHTS in cells in absence of CPT. DT40 Tdp1-/- hTDP1 cells, no CPT, ATP luminescence, 48 h. 15% of 420,000 active. Potency, µM (titrated, usually from 46.2 µM), inactives show at the highest dose activity change, negative = growth inhibition, usual class: inhibitors; also: potency is read from the fitted curve at half-maximal effect; nearly all actives have a fitted effect of over 55% in size
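Readout: luminescence from CellTiter-Glo after 30 min in the dark at RT. Cells: DT40 Tdp1-/- with stable hTDP1, 400/well. Exposure: compounds alone, ≥48 hr, 37 °C.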
DT40 TDP1 CPT: DT40-hTDP1 cell growth loss with CPT; chicken DT40 Tdp1-/-;hTDP1 cells + 20 nM CPT, ATP luminescence, 48 h; AID 686979; 12% of 420,000 active; Potency, µM (highest dose often 46.2 µM), inactives show at the top dose activity change, negative = growth inhibition, actives largely listed as inhibitors; also: potency is read from the fitted curve at half-maximal effect; nearly all actives have a fitted effect of over 55% in size
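Cell growth measured by CellTiter-Glo luminescence after a minimum 48 h, 37 C compound exposure with 20 nM CPT in Tdp1-knockout DT40 cells stably expressing hTDP1, seeded 400/well; qHTS titration format.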
HT1080 IDH1KD tx: toxicity to HT-1080 IDH1 knockdown cells (counter line) | Potency, µM (highest dose often 46.1 µM), for inactives: top-dose activity, negative = toxicity, usual class: cytotoxic | HT-1080 IDH1 knockdown viability, ATP luminescence, 48 h | 2% of 360,000 active | AID 686971;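 also: potency is read from the fitted curve at half-maximal effect; 0% = DMSO wells and -100% = cell-free medium wells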
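% activity derives from luminescence (CellTiter-Glo), normalised to DMSO and no-cell wells. HT-1080-IDH1KD cells, 750/well, had 48 h compound exposure at 37 °C.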
HT1080NT lethal: kills 2HG-producing HT-1080-NT fibrosarcoma cells; HT-1080-NT fibrosarcoma viability, CellTiter-Glo ATP luminescence, 48 h; Potency, µM (series often up to 46.1 µM), without a hit: at the highest dose activity, negative = less viability, most hits filed as cytotoxic; 1.6% of 360,000 active; AID 686970;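 also: NT is the 2HG producing partner of a matched IDH1 knockdown line; potency is read from the fitted curve at half-maximal effect; 0% = DMSO-treated cells and -100% = media-only wells without cells; nearly all actives have a fitted effect of over 55% in size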
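Viability of the 2HG-overproducing fibrosarcoma line after 48 hours of compound exposure at 37 degrees C was determined by luminescence with CellTiter-Glo, and concentration-effect curves were then fitted and categorized.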
Active calls of the source: *; ? = inconclusive; nt = not tested or not shown; [ ] = another dose, or the depositor's remark. A selection: hits, their analogues and other compounds. The true share with any hit is near 19%. Unless noted, calls follow the shape of the dose curve; as a rule, active = well fitted curve in the direction sought with a large enough effect; inconclusive = small, poorly fitted or top-dose-only effect, or another doubt; inactive = no such curve, though single readings can be large; an effect the other way counts as inactive or inconclusive. Unless noted, % is scaled to controls: 0 for no effect and ±100 for the full control effect.

SMILES	IL-1B inflam inh	TDP1 cell noCPT	DT40 TDP1 CPT	HT1080 IDH1KD tx	HT1080NT lethal
O=[N+]([O-])c1cc(S(=O)(=O)N2CCCC2)ccc1N/N=C/c1cccnc1	17.7	-13.8%	-25.6%	18.9%	20.0%
FC(F)Sc1ccc(-n2cc(-c3ccccc3)[n+]3c2CCC3)cc1	0.0	4.11µM*	5.8µM*	-24.9%	-2.2%
CC(C)(C)c1cc(C(=O)NCc2ccccc2)ccn1	14.0	?	13µM*	-16.9%	-5.3%
O=C(CN1CCN(c2ccccn2)CC1)Nc1ccc(OC(F)(F)F)cc1	-25.0	23.1µM*	-4.6%	-5.1%	-25.9%
Cc1ccc2nc(CSc3nc(C)ccc3C#N)[nH]c2c1	?	31.6µM*	17.8µM*	15.8µM*	17.8µM*
CC(C)c1ccccc1-n1c(SCC(=O)N2CCc3ccccc3C2)nc2ccccc2c1=O	?	23.1µM*	?	?	-19.2%
CC(=O)c1cc(-c2ccccc2)n(CC(=O)Nc2cccc(C)c2)c1C	-4.1	14.6µM*	18.4µM*	-13.7%	-25.2%
COc1ccc(/C=C/C(=O)c2ccccc2)c(OC)c1	0.0	-18.5%	-22.1%	?	?
CCN1CCN(c2nc(Nc3cccc(OC)c3)nc(N)c2[N+](=O)[O-])CC1	-28.8	9.2µM*	13µM*	?	?
CNCCC=C1c2ccccc2CCc2ccccc21	-64.3*	20.6µM*	9.2µM*	?	23.1µM*
O=C(NCC1CCCO1)c1nnc(Cc2ccc(F)cc2)o1 (stereo unspecified)	5.1	0.2%	5.4%	1.6%	-1.7%
CCOC(=O)N1CCN(CCCc2ccccc2)CC1	-8.5	2.1%	5.9%	1.9%	15.0%
CN(C)CC1CCC/C(=C/c2ccc(Cl)cc2)C1=O (stereo unspecified)	-24.3	0.581µM*	0.517µM*	?	-15.6%
CN1CCN(NC(=O)c2cn(-c3ccccc3)nc2-c2cccc(Br)c2)CC1	-136.2*	?	?	?	?
COc1ccc(-c2cc(C(=O)N3CCN(c4ccccc4)CC3)c3ccccc3n2)cc1	96.8	4.61µM*	3.26µM*	1.84µM*	?
COc1ccccc1OCc1ccc(C(=O)N2CCN(C(=O)c3ccco3)CC2)cc1	1.1	-26.2%	-4.8%	0.1%	12.6%
CCOc1ccc(NC(=O)c2ccc3c(SCC(=O)O)c4c(nc3c2)CCC4)cc1	nt	11.3%	15.1%	nt	nt
Cc1cc2nc(-c3ccc(SCC(=O)Nc4nccs4)nc3)[nH]c2cc1C	-14.7	16.4µM*	16.4µM*	?	?
CC(=NNC(=S)N1CCCC1)c1ccccn1	77.0	-90.0%	-82.6%	?	?
CSCCC(NC(=O)c1ccco1)C(=O)OCC(=O)N1c2ccccc2NC(=O)C1(C)C (stereo unspecified)	19.5	24.2%	-5.2%	-0.8%	0.8%
CC(C)OCCCNc1nc(-c2ccccc2)nc2ccccc12	0.5	14.6µM*	?	-25.2%	-6.6%
O=C(CSc1ccc(Cl)cc1)Nc1cccc(NC(=O)c2ccco2)c1	-65.8*	-26.0%	?	24.5%	-25.8%
COc1ccccc1CC(=O)Nc1sc2c(c1C(N)=O)CCCC2	9.7	-32.1%	-5.1%	?	?
Cc1[nH]oc(=O)c1N=Nc1ccc2[nH]c(=O)[nH]c2c1	-1.2	-17.3%	-13.8%	1.4%	0.1%
O=C(CSc1nc2ccc(Cl)cc2[nH]1)NC1CCCC1	0.0	-29.8%	-16.4%	11.8%	6.1%
O=C(c1cc(C2CC2)nn1-c1ccccc1)N1CCN(Cc2c(F)cccc2Cl)CC1	-20.8	?	?	0.0%	1.6%

Bioassay records: PubChem, National Center for Advancing Translational Sciences (NCATS)
